For 1 sequence, binding signal results are on record in publication PMC7862700, “An all-to-all approach to the identification of sequence-specific readers for epigenetic DNA modifications on cytosine”.

Assay in all cases: DAPPL (digital affinity profiling via proximity ligation, sequencing); 10 mM Tris-HCl pH 7.5, 50 mM NaCl, 1 mM DTT, 4% glycerol, room temperature, 30 min; GST-TFs on glutathione beads, 16-mer random dsDNA library, 0.1% formaldehyde crosslink after washing; high values mean tight binding
One assay concerns the target T1, FEV (Homo sapiens, UniProt Q99581 1-238).
T1 sequence: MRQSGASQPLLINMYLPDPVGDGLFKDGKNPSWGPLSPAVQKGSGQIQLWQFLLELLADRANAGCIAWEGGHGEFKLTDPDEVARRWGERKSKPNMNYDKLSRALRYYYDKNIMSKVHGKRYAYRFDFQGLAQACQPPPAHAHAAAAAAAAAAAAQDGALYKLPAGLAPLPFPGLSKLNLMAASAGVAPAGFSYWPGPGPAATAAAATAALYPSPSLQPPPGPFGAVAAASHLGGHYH
To be noted: protein: recombinant; tags: N-terminal GST; dsDNA, one strand shown. In short, it runs like this:
(§1)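 Binding signal is each hexamer's read frequency for a factor divided by its frequency in the tag-only sample. The factors were GST-fused human transcription factors from yeast, captured on glutathione beads, DNA-barcoded and pooled with that sample. Pools were incubated with 200 nmole of a random double-stranded 16-mer DNA library in Tris/NaCl/DTT/glycerol buffer at room temperature for 30 min, then washed, crosslinked with 0.1% formaldehyde, proximity-ligated with BsaI/T4 ligase (1 h, 37 °C), PCR-amplified and sequenced on an Illumina NextSeq500.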

For another assay, the target named is ETV5 (Homo sapiens, UniProt P41161 1-510). Particulars: protein: recombinant; tags: N-terminal GST; dsDNA, one strand shown. In short, it runs like this: as §1
ETV5, sequence (P41161 whole entry): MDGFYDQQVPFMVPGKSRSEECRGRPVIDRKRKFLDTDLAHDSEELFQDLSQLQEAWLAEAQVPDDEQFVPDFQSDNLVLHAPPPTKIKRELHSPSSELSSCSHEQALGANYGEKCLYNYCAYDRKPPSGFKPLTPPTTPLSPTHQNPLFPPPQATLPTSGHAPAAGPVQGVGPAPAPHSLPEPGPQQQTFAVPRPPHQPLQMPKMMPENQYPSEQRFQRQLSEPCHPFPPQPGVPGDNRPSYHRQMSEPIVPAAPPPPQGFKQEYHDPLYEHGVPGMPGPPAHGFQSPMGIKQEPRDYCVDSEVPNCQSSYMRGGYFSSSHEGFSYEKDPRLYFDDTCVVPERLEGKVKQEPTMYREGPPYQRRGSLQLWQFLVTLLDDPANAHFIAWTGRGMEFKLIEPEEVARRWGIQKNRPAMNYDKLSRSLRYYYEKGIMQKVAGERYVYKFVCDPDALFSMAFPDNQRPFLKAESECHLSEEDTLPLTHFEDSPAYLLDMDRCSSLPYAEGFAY
For a further assay, the target named is HSF1 (Homo sapiens, UniProt Q00613 1-529). Particulars: protein: recombinant; tags: N-terminal GST; chain copies: 3; dsDNA, one strand shown. The gist of the method:
as §1

In another assay the target is T2, SPIC (Homo sapiens, UniProt Q8N5J4 1-248).
T2 sequence: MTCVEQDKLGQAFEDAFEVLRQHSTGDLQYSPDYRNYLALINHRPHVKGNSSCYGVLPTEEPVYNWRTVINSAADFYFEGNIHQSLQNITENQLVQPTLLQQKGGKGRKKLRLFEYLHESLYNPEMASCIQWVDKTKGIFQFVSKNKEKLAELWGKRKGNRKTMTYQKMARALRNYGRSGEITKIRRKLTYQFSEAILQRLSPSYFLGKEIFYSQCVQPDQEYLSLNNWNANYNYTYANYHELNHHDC
Particulars: protein: recombinant; tags: N-terminal GST; dsDNA, one strand shown. In short, it runs like this:
as §1

Another assay deals with ELF4 (Homo sapiens, UniProt Q99607 1-663). Particulars: protein: recombinant; tags: N-terminal GST; dsDNA, one strand shown. In short, it runs like this:
as §1

A further assay addresses T3, ELK4 (Homo sapiens, UniProt P28324-2 1-405).
T3 sequence: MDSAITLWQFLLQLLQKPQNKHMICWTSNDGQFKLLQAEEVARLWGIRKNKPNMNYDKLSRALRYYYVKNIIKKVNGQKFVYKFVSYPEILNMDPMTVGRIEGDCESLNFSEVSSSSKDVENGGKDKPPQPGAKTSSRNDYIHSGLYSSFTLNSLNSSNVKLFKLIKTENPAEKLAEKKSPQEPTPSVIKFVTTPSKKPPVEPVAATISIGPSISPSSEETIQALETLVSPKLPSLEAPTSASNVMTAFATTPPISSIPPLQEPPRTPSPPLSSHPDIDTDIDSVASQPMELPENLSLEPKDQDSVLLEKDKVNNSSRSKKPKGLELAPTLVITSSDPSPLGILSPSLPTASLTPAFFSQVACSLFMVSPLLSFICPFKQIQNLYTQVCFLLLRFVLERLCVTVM
Particulars: protein: recombinant; tags: N-terminal GST; dsDNA, one strand shown. The gist of the method:
as §1

The target of a further assay is T4, ETV2 (Homo sapiens, UniProt O00321 1-342).
T4 sequence: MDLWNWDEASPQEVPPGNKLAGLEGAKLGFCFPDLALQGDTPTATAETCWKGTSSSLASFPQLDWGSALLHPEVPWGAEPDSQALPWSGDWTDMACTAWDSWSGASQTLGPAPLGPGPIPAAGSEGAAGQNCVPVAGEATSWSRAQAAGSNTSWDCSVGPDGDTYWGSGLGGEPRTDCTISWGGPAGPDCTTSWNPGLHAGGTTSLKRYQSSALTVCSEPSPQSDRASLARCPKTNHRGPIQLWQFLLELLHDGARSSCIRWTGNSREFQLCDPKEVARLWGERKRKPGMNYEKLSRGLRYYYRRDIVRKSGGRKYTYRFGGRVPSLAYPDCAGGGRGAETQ
Particulars: protein: recombinant; tags: N-terminal GST; dsDNA, one strand shown. In short, it runs like this:
as §1

The target in the next assay is T5, ELF3 (Homo sapiens, UniProt P78545 1-371).
T5 sequence: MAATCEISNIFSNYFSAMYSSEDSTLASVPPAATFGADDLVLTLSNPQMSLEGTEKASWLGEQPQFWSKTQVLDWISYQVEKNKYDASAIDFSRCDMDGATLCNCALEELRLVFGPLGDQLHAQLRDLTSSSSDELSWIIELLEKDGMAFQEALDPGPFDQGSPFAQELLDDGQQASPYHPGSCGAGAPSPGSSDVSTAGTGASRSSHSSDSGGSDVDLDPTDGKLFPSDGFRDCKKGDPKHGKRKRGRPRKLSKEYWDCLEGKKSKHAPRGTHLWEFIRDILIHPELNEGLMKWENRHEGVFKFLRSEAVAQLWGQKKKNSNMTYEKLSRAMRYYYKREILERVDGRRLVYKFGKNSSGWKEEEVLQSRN
Particulars: protein: recombinant; tags: N-terminal GST; dsDNA, one strand shown. The gist of the method: as §1

For another assay, the target named is CRX (Homo sapiens, UniProt O43186 1-299). To be noted: protein: recombinant; tags: N-terminal GST; dsDNA, one strand shown. In short, it runs like this:
as §1

The target in a further assay is ETV1 (Homo sapiens, UniProt P50549 1-477). Particulars: protein: recombinant; tags: N-terminal GST; dsDNA, one strand shown. In short, it runs like this:
as §1

For another assay, the target named is T6, ERF (Homo sapiens, UniProt P50548 1-548).
T6 sequence: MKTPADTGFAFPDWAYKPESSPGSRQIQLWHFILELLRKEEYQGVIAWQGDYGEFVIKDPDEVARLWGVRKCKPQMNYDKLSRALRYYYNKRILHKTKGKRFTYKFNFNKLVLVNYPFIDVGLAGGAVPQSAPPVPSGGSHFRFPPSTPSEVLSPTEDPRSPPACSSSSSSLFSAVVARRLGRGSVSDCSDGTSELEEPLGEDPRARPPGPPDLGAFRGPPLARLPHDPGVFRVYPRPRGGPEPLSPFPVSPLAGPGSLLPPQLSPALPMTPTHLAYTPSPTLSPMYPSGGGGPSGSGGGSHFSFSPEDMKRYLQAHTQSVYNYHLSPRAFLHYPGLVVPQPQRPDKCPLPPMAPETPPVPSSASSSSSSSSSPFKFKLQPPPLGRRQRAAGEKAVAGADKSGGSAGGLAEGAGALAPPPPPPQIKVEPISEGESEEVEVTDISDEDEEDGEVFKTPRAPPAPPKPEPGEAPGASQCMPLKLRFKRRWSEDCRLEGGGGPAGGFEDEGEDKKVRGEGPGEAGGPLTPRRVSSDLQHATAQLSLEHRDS
Particulars: protein: recombinant; tags: N-terminal GST; dsDNA, one strand shown. The gist of the method: as §1

In another assay the target is T7, ETV3L (Homo sapiens, UniProt Q6ZN32 1-361).
T7 sequence: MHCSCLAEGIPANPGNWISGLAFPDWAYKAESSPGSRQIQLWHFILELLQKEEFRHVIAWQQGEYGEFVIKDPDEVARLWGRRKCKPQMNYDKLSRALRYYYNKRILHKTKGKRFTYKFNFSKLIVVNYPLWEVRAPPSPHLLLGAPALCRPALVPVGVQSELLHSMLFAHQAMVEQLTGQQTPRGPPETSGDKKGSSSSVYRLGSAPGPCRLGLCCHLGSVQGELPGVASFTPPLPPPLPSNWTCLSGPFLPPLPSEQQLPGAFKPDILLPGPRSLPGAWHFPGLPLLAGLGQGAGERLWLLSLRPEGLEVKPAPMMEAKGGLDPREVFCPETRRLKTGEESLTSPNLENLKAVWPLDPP
Particulars: protein: recombinant; tags: N-terminal GST; dsDNA, one strand shown. The gist of the method: as §1

The target of a further assay is T8, ETS2 (Homo sapiens, UniProt P15036 1-469).
T8 sequence: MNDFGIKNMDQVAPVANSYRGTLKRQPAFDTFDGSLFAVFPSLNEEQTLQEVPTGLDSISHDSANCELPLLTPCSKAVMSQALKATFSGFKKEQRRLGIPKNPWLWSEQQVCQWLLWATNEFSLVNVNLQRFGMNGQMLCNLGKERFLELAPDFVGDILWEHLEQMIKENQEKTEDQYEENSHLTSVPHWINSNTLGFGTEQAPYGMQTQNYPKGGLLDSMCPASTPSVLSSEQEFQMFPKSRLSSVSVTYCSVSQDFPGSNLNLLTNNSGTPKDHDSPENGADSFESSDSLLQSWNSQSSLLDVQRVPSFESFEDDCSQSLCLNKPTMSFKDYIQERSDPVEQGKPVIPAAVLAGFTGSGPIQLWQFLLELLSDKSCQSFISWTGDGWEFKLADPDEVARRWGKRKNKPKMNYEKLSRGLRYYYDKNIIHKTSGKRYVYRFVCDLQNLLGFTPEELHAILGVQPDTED
Particulars: protein: recombinant; tags: N-terminal GST; dsDNA, one strand shown. The gist of the method: as §1

The next assay concerns the target T9, SPDEF (Homo sapiens, UniProt O95238 1-335).
T9 sequence: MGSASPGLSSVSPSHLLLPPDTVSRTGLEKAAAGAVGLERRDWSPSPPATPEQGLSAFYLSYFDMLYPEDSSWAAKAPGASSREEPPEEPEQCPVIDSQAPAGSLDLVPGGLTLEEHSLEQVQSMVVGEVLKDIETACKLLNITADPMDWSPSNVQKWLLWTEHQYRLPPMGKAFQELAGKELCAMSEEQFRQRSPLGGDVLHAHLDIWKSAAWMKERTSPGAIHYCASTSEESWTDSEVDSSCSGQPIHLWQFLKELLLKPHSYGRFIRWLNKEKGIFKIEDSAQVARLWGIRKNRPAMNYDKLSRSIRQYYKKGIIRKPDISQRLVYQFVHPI
Particulars: protein: recombinant; tags: N-terminal GST; dsDNA, one strand shown. The gist of the method: as §1

For another assay, the target named is T10, ETV7 (Homo sapiens, UniProt Q9Y603 1-341).
T10 sequence: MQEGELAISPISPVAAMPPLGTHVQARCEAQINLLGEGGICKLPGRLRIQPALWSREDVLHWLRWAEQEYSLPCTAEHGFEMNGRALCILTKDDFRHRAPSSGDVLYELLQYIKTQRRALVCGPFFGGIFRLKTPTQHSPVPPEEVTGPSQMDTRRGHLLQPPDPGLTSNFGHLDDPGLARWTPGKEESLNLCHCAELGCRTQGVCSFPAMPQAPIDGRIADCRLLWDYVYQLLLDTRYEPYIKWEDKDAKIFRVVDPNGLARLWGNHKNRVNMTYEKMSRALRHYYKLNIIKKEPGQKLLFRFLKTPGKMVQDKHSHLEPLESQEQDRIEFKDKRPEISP
To be noted: protein: recombinant; tags: N-terminal GST; dsDNA, one strand shown. In short, it runs like this:
as §1

A further assay deals with T11, ELF5 (Homo sapiens, UniProt Q9UKW6-2 1-255).
T11 sequence: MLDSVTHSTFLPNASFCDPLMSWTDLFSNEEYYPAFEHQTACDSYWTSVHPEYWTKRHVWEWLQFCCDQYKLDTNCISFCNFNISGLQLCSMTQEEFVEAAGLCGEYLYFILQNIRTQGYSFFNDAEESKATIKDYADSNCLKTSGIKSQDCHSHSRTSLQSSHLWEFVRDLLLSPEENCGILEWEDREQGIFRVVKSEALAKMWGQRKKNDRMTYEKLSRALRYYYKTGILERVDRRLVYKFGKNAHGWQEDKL
Particulars: protein: recombinant; tags: N-terminal GST; dsDNA, one strand shown. In short, it runs like this:
as §1

The next assay deals with T12, ETV3 (Homo sapiens, UniProt P41162-2 1-143).
T12 sequence: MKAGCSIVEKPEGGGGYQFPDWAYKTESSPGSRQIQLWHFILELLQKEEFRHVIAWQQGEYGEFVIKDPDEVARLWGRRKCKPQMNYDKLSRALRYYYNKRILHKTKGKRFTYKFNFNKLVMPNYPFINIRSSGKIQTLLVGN
Particulars: protein: recombinant; tags: N-terminal GST; dsDNA, one strand shown. In short, it runs like this:
as §1

Another assay deals with ETV6 (Homo sapiens, UniProt P41212 1-452). Particulars: protein: recombinant; tags: N-terminal GST; dsDNA, one strand shown. In short, it runs like this:
as §1

ETV6, sequence (P41212 whole entry): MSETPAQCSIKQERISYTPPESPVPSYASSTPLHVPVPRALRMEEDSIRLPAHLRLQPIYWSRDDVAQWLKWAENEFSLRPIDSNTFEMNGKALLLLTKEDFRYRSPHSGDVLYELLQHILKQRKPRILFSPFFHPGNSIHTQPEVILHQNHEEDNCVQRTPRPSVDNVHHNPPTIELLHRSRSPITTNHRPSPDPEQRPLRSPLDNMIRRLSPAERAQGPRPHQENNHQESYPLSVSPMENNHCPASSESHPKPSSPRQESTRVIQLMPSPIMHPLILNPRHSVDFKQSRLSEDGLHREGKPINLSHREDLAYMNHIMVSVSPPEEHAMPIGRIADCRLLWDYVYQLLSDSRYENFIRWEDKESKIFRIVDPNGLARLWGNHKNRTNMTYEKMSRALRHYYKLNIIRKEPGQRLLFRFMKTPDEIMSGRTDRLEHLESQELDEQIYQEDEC
ETV1, sequence (P50549 whole entry): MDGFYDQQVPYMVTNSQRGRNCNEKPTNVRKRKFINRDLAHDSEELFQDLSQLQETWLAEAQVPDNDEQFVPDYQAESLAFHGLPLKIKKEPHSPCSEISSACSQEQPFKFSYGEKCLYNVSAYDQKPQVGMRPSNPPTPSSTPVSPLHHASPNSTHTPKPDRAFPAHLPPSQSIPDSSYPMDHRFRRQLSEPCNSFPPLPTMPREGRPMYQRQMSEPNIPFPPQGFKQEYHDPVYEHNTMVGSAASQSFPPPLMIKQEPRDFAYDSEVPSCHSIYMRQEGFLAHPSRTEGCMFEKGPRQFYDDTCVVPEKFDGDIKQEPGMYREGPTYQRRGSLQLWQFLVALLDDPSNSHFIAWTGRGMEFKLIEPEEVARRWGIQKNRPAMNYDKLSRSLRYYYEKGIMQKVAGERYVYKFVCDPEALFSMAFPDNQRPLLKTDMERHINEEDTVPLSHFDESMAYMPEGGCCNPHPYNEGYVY
HSF1, sequence (Q00613 whole entry): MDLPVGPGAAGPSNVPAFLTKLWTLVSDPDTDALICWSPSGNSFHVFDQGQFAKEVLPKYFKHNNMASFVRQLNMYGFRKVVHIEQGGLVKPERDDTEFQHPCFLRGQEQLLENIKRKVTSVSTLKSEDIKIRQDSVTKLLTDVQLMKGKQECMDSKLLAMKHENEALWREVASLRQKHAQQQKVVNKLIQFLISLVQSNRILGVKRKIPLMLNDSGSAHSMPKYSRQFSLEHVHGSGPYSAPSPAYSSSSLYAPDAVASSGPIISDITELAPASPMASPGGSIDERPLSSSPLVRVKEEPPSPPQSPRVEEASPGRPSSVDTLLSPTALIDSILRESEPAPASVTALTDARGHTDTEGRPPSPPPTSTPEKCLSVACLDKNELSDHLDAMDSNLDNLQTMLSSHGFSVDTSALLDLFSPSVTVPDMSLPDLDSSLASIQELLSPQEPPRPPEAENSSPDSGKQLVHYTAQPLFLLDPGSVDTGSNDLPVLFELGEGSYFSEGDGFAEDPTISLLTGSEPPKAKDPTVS
CRX, sequence (O43186 whole entry): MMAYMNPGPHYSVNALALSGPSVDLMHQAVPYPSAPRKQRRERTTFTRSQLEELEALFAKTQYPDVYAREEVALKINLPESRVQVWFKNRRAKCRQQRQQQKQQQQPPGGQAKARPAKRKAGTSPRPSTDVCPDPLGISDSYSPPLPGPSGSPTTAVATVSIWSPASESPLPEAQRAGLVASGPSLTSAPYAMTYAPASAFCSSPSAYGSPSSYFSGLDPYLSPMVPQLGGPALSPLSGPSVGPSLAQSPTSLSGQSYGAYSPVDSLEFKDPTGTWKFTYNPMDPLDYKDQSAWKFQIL
ELF4, sequence (Q99607 whole entry): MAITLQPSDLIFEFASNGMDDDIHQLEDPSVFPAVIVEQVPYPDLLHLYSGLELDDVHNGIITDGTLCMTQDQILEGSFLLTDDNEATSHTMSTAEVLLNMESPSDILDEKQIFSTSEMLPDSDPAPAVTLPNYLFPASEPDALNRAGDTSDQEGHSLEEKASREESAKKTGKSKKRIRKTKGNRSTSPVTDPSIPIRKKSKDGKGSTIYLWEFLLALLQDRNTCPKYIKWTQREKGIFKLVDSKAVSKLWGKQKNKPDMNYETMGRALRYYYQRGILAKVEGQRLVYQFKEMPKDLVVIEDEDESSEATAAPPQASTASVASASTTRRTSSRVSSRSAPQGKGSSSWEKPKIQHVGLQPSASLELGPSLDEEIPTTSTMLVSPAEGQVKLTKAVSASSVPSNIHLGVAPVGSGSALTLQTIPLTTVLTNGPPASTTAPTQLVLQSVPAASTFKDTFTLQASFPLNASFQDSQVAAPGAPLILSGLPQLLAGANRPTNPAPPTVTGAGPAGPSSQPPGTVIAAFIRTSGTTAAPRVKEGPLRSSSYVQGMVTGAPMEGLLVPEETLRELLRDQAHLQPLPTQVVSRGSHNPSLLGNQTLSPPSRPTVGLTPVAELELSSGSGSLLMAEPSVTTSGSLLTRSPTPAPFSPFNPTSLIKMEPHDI

Regarding GATGAT, the binding signal in the assay with FEV is 1.18 fold enrichment (6-mer frequency, TF over GST control); with ETV5, 1.31 fold enrichment (6-mer frequency, TF over GST control); with HSF1, 1.49 fold enrichment (6-mer frequency, TF over GST control); with SPIC it was 1.23 fold enrichment (6-mer frequency, TF over GST control); with ELF4 it was 1.32 fold enrichment (6-mer frequency, TF over GST control); with ELK4, 1.26 fold enrichment (6-mer frequency, TF over GST control). For the same sequence, the binding signal with ETV2 is 1.33 fold enrichment (6-mer frequency, TF over GST control); in the assay with ELF3, 1.33 fold enrichment (6-mer frequency, TF over GST control); with CRX it was 1.68 fold enrichment (6-mer frequency, TF over GST control); with ETV1, 1.27 fold enrichment (6-mer frequency, TF over GST control); with ERF it was 1.5 fold enrichment (6-mer frequency, TF over GST control); in the assay with ETV3L it was 1.31 fold enrichment (6-mer frequency, TF over GST control). In addition, the binding signal is 1.23 fold enrichment (6-mer frequency, TF over GST control) in the assay with ETS2; 1.32 fold enrichment (6-mer frequency, TF over GST control) with SPDEF; 1.36 fold enrichment (6-mer frequency, TF over GST control) in the assay with ETV7; 1.24 fold enrichment (6-mer frequency, TF over GST control) with ELF5; 1.39 fold enrichment (6-mer frequency, TF over GST control) in the assay with ETV3; 1.3 fold enrichment (6-mer frequency, TF over GST control) with ETV6.
